Reference: PubChem BioAssay (NCATS)
Where “and” joins values, the source holds several entries; their conditions need not be identical. Equal values may be shown once. Records with an inconclusive call do not appear. Entries that show only a call come without a potency. Values without a mark were called inactive. Calls of active or inactive are those of the source. Calls come from the whole dose curve; as a rule, active = well fitted curve in the direction sought with a large enough effect; inconclusive = small, poorly fitted or top-dose-only effect, or another doubt; inactive = no such curve, though single readings can be large; an effect the other way counts as inactive or inconclusive.

What was measured:
[1] = biological target: Cellular tumor antigen p53 (Homo sapiens) (UniProt P04637); test: Primary qHTS for small molecule compounds that upregulate eGFP-tagged delta133p53alpha (in N-terminal) cells. (AID 2060322); settings: NCI-H358 eGFP-delta133p53alpha fluorescence, 24 h; activation: stronger effect = higher value; note: nearly all actives have a fitted effect of over 75% in size; note: potency is the fitted concentration of half-maximal effect; for activation: series mostly up to about 56 µM
Outline: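 NCI-H358 cells pre-induced 24 h with 10 ng/ml doxycycline to express N-terminal eGFP-delta133p53alpha, then dosed 24 h at 37C without doxycycline; fixed, Hoechst-stained, GFP intensity by laser scanning cytometry, normalized to DMSO (0%) and 57.5 uM 5-azacytidine (100%).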

[2] = biological target: Aldehyde dehydrogenase, mitochondrial (Homo sapiens) (UniProt P05091); test: qHTS for Inhibitors of the Aldehyde Dehydrogenase Family (ALDH2) Primary screen (AID 2061308); note: nearly all actives have a fitted effect of over 55% in size
[3] = biological target: Retinaldehyde dehydrogenase 3 (Homo sapiens) (UniProt P47895); test: qHTS for Inhibitors of the Aldehyde Dehydrogenase Family (ALDH1A3) Primary screen (AID 2061315)

Cellular tumor antigen p53 (Homo sapiens), sequence (P04637 whole entry, looked up): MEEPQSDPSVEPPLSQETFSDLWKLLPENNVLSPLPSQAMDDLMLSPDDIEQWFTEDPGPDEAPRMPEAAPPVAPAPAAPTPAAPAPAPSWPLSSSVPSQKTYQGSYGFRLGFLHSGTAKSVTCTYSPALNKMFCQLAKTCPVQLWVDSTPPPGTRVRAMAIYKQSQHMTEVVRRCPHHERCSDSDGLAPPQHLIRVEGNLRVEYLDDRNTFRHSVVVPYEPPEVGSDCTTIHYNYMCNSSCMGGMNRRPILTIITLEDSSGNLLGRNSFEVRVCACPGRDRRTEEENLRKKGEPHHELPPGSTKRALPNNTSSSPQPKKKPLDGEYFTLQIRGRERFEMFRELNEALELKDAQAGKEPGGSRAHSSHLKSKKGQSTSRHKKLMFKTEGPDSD

SMILES | activation [1] | Potency [2] | Potency [3] | Potency [1] | activity change, negative = inhibition [2] | activity change, negative = inhibition [3]
C/C=C1/CN2CC[C@]34C(=Nc5ccc(OC)cc53)C2C[C@@H]1C4(CO)C(=O)OC (some centres undefined) | -9.16% | inactive | inactive |  |  | 
CC1CCCCCC(=O)c2c(O)cc(O)cc2CC(=O)O1 (centres undefined) | -18.3% | inactive | inactive |  |  | 
CC1CCCC(O)CC(=O)Cc2cc(O)cc(O)c2C(=O)O1 (centres undefined) | 7.63% | inactive | inactive |  |  | 
C/C=C(\C)C(=O)OC1C(C)OC(OC2C(C)OC(OC3CCC4(C)C(=CCC5C4CCC4(C)C(C(C)OC6OC(COC7OC(CO)C(O)C(O)C7O)C(O)C(O)C6O)CCC54O)C3)CC2OC)C(O)C1OC (centres undefined) | 0.763% | inactive | inactive |  |  | 
C[C@]12CC[C@@H](O)C[C@H]1CC[C@@H]1[C@@H]2CC[C@]2(C)C(=O)CC[C@@H]12 | 3.67% | inactive | inactive |  |  | 
CC(=O)O[C@H]1C[C@@H](OC(C)=O)C(C)(C)C2C[C@@H](O)[C@]3(C)C(CC[C@@]4(C)[C@H](C5=CC(=O)OC5O)C[C@H]5O[C@]543)[C@]21C (some centres undefined) | -6.87% | inactive | inactive |  |  | 
C/C=C(\C)C(=O)OC1CC2C(CC=C3CC(OC4CC(OC)C(OC5CC(OC)C(OC6CC(OC)C(OC7CC(OC)C(O)C(C)O7)C(C)O6)C(C)O5)C(C)O4)CCC32C)C2(O)CCC(C(C)=O)C12C (centres undefined) | -6.11% | inactive | inactive |  |  | 
CC[C@H]1CN2CC[C@H]1C[C@@H]2[C@@H](O)c1ccnc2ccc(OC)cc12 | 17.9% | inactive | inactive |  |  | 
C=C(C)[C@@]12O[C@@H]1[C@@]1(C)C(=CC2=O)CC[C@@H](OC(C)=O)[C@@H]1C |  | inactive | inactive | 30.1 µM (active) |  | 
Cc1sc2c(c1C)C(c1ccc(Cl)cc1)=NC(CC(=O)OC(C)(C)C)c1nnc(C)n1-2 (centres undefined) | 7.64% | inactive | inactive |  |  | 
CN1CCC2=C(C1)c1ccccc1Cc1ccccc12 | 16.2% | inactive | inactive |  |  | 
c1ccc([C@@H]2C[C@H]2NC2CCNCC2)cc1 | 13.8% | inactive | inactive |  |  | 
COC1CC(=O)C23C(=O)NC(CC(C)C)C2C(C)=C(C)C(OO)C3/C=C(\C)CCC(O)C1O (centres undefined) | -4.58% | inactive | inactive |  |  | 
CC[C@@H](C)[C@H]1C(=O)O[C@H](C(C)C)C(=O)N(C)[C@@H]([C@@H](C)CC)C(=O)O[C@H](C(C)C)C(=O)N(C)[C@@H]([C@H](C)CC)C(=O)O[C@H](C(C)C)C(=O)N1C | 9.82% | inactive | inactive |  |  | 
CN1C(=O)N(c2ccc(C#N)c(C(F)(F)F)c2)C(=O)[C@@]1(CO)c1ccccc1 | -3.67% | inactive | inactive |  |  | 
CC(=O)OC[C@]12C[C@H](OC(=O)CC(C)C)C(C)=C[C@H]1O[C@@H]1[C@H](O)[C@@H](OC(C)=O)[C@@]2(C)[C@@]12CO2 |  | inactive | inactive | 0.0828 µM (active) |  | 
COC[C@]12CN(C)C3C4[C@H](OC)[C@H]1C3(C(OC)C[C@H]2O)[C@H]1C[C@@]2(O)[C@H](OC(=O)c3ccccc3)[C@@H]1[C@]4(O)[C@@H](O)[C@@H]2OC (some centres undefined) | -0.333% | inactive | inactive |  |  | 
C=C1CC[C@H]2[C@@H](/C=C(\C)C(=O)[C@@]3(OC(C)=O)C[C@H](C)[C@H](OC(=O)c4ccccc4)[C@@H]3[C@H]1OC(C)=O)C2(C)C | -11.5% | inactive | inactive |  |  | 
C[C@@H]1C(=O)O[C@H]2[C@H](O)[C@@]34[C@@H]5OC(=O)[C@@]3(O[C@@H]3OC(=O)[C@@H](O)[C@@]34[C@H](C(C)(C)C)[C@H]5O)[C@@]12O | 2.68% | inactive | inactive |  |  | 
CC(=O)OC[C@]12C[C@H](O)C(C)=C[C@H]1O[C@@H]1[C@H](O)[C@@H](OC(C)=O)[C@@]2(C)[C@]12CO2 |  | inactive | inactive | 0.083 µM (active) |  | 
Cc1c(N2C(=O)[C@@H]3[C@H](O)CCN3C2=O)ccc(C#N)c1Cl | 3.82% | inactive | inactive |  |  | 
CC12CCC3C(C1)c1c(cc(O)c(C(=O)c4ccccc4)c1OC3(C)C)O2 (centres undefined) | -17.6% | inactive | inactive |  |  | 
CC[C@@]1(O)C(=O)OCc2c1cc1n(c2=O)Cc2cc3c(OC)cccc3nc2-1 |  | inactive | inactive | 6.59 µM (active) |  | 
CC[C@H]1CN2CC[C@H]1C[C@H]2[C@H](O)c1ccnc2ccc(OC)cc12 | 7.14% | inactive | inactive |  |  | 
C=CC(C)(C)C12C=C(O)C(=O)N3/C(=C\c4cnc[nH]4)C(=O)NC31N(OC)c1ccccc12 (centres undefined) |  | inactive | inactive | 4.65 µM (active) |  | 
O=C(N[C@H]1CN2CCC1CC2)c1cc2cccc(Cl)c2s1 | 38.7% | inactive | inactive |  |  | 
COC(=O)C12C(=O)C(C)(O)C(=O)C1(C)C(C)=CC1C34CCC(OC3=O)C(C)(CO)C4CCC12C (centres undefined) | -16.8% | inactive | inactive |  |  | 

SMILES | activation [1] | Potency [2] | Potency [3] | Potency [1] | activity change, negative = inhibition [2] | activity change, negative = inhibition [3]
CC1=CC2(O)/C=C/C(C)(O)C(O)C(O)/C=C/C(=O)OC23C(=O)NC(CC(C)C)C3C1C (centres undefined) | 0.763% | inactive | inactive |  |  | 
CCC(C)(OC(C)=O)C(=O)O[C@H]1[C@H](OC(C)=O)C[C@@H]2[C@@](C)([C@@H]3C[C@H]4C=CO[C@H]4O3)[C@H](C)C[C@H](OC(C)=O)[C@@]2(COC(C)=O)[C@@]12CO2 (some centres undefined) | -3.82% | inactive | inactive |  |  | 
CC1=CC2OC3CC(O)[C@](C)([C@@]2(C)C(O)C1=O)[C@]31CO1 (some centres undefined) |  | inactive | inactive | 21.3 µM (active) |  | 
C=C1C(=O)CC2OC2(C)CC2OC(=O)C(=C)C2C(O)C1OC(=O)/C(C)=C\C (centres undefined) |  | inactive | inactive | 18.6 µM (active) |  | 
CCC1=CC2CN3CCc4c([nH]c5ccccc45)[C@@](C(=O)OC)(C2)[C@@H]13 | 6.11% | inactive | inactive |  |  | 
CCC1NC(=O)C2C(Cl)C(Cl)CN2C(=O)C(C(C)O)NC(=O)CC(c2ccccc2)NC(=O)C(CO)NC1=O (centres undefined) | 8.93% | inactive | inactive |  |  | 
O=C(O)CCCCCCNC1c2ccccc2CCc2ccccc21 | 5.67% | inactive | inactive |  |  | 
COC1C(O)C(C)OC(OC2C(CO)O[C@@H](O[C@@H]3CC4CCC5C(CC[C@]6(C)[C@@H](C7=CC(=O)OC7)CC[C@]56O)[C@@]4(C)[C@H](O)C3)C(O)C2O)C1O (some centres undefined) |  | inactive | inactive | 5 µM (active) |  | 
CN1C(=O)c2ccccc2NC(=O)C1Cc1ccccc1 (centres undefined) | -18.3% | inactive | inactive |  |  | 
CCOC(=O)NC(C)(C)Cc1ccc(Cl)cc1 | -6.33% | inactive | inactive |  |  | 
COc1ccc(CN(C(=O)[C@@H](N)Cc2c(C)cc(C(N)=O)cc2C)[C@@H](C)c2ncc(-c3ccccc3)[nH]2)cc1C(=O)O | 12.3% | inactive | inactive |  |  | 
C/C=C1/CN2CC[C@]34C(=Nc5ccccc53)[C@@H]2C[C@@H]1[C@H]4C(=O)OC | 17.9% | inactive | inactive |  |  | 
COC1=CC(=O)O[C@@H](/C=C/c2ccccc2)C1 | -10.7% | inactive | inactive |  |  | 
CC(C)(C)[C@]1(O)C[C@@H]2OC(=O)C[C@@]23C(=O)O[C@@H]2OC(=O)[C@@H](O)[C@]213 | -1.79% | inactive | inactive |  |  | 
CCN1C[C@]2(COC)CC[C@H](O)[C@@]34C5C[C@@H]6[C@@H](OC)C[C@@](OC(C)=O)(C5[C@@H]6OC(C)=O)[C@H]([C@H](OC)C23)[C@@H]14 (some centres undefined) | 8.04% | inactive | inactive |  |  | 
CCN1CC2(COC)C3[C@@H](OC)C4C1C3(C1C[C@]3(O)[C@H](OC(=O)c5ccccc5)C1[C@]4(OC(C)=O)[C@@H](O)[C@@H]3OC)[C@H](OC)C[C@H]2O (some centres undefined) | 8.33% | inactive | inactive |  |  | 
C[C@@]12C[C@@H](c3ccoc3)OC(=O)C1CC[C@]1(C)[C@H]2[C@H]2C=C[C@]1(O)C(=O)O2 (some centres undefined) | -2.29% | inactive | inactive |  |  | 
CCC1C2CC3C4N(C)c5ccccc5C45CC(C2C5O)N3C1O (centres undefined) | 9.82% | inactive | inactive |  |  | 
COC(=O)C1=COC(C)C2CN3CCC4(C(=O)Nc5ccccc54)C3CC12 (centres undefined) | 11.5% | inactive | inactive |  |  | 
CCCCn1cc(C(=O)c2cccc3ccccc23)c2ccccc21 | 0.955% | inactive | inactive |  |  | 
CCCOC(=O)Cc1ccc(OCC(=O)N(CC)CC)c(OC)c1 | 4.33% | inactive | inactive |  |  | 
CC(C)(O)/C=C/C(=O)[C@](C)(O)[C@H]1[C@H](O)C[C@@]2(C)[C@@H]3CC=C4[C@@H](C[C@H](O)C(=O)C4(C)C)[C@]3(C)C(=O)C[C@]12C |  | inactive | inactive | 4.65 µM (active) |  | 
C=CCN1C[C@H](C)N([C@H](c2ccc(C(=O)N(CC)CC)cc2)c2cccc(OC)c2)C[C@H]1C | -16.4% and -0.333% |  |  |  | -7.89% [at 11.2 µM] | 6.9% [at 11.2 µM]
C=C[C@H]1CN2CCC1C[C@H]2[C@H](O)c1ccnc2ccccc12 (some centres undefined) | -2.33% | inactive | inactive |  |  | 
CC(=O)OC[C@]12[C@H](OC(C)=O)C(=O)[C@@H]3[C@@H](O)[C@@]14O[C@@]3(C)COC(=O)c1cccnc1[C@@H](C)[C@H](C)C(=O)O[C@@H]([C@H](OC(C)=O)[C@@H]2OC(C)=O)[C@]4(C)O | 21.4% | inactive | inactive |  |  | 
CC1=CC2/C=C(\C)CCC(O)C(O)C(O)CC(=O)C23C(=O)NC(CC(C)C)C3C1C (centres undefined) | -32.8% | inactive | inactive |  |  | 
